According to PubChem BioAssay (NCATS):
Where “and” joins values, the source holds several entries; their conditions need not be identical. Equal values may be shown once. Values without a mark were called inactive. Results filed as inconclusive are left out. Calls of active or inactive are those of the source. Unless noted, how the calls were made is not given here.

What was measured:
[1] = qHTS Assay for Identification of Small Molecule Inducers of Hypoxia Response (AID 2120; active means well fitted curve in the direction sought with a large enough effect in the signal ratio, with a control signal flat, not every such curve was filed as active; the % refers to the signal ratio; further: potency means the concentration at half of the fitted maximal effect)
Procedure, shortened: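 HRE-bla ME-180, 2500 cells/well, 0.5% dialyzed FBS medium; cpd titration, 17 h 37 degrees C; CCF4 2.5 h RT; Ex 405, Em 460/530 ratio -> %Activity, AC50.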

[2] = biological target: Estrogen receptor (Homo sapiens) (UniProt P03372); experiment: qHTS assay for small molecule antagonists of estrogen receptor alpha signaling (AID 588513; active means well fitted curve in the direction sought with a large enough effect in the signal ratio, with a control signal flat, not every such curve was filed as active; the % refers to the signal ratio)
Procedure, shortened: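 Beta-lactamase reporter, antagonist mode, HEK 293 GripTite cells; 0.5nM E2 stimulus, 18 h, 37 C; CCF4 dye 2 h RT; fluorescence. IC50 and efficacy from Hill fits, normalized to E2 and DMSO.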

[3] = qHTS assay for small molecule agonists of the antioxidant response element (ARE) signaling pathway (AID 651741; active means well fitted activation curve with a large enough effect in the signal ratio; the % refers to the signal ratio; further: potency means the concentration at half of the fitted maximal effect)
Procedure, shortened: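 Agonist activity is measured as ARE-driven beta-lactamase expression in a stable HepG2 reporter line, using 16 h compound treatment at 37 C and a FRET substrate fluorescence readout after 2 h.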

[4] = qHTS assay for environmental chemicals that activate the Aryl hydrocarbon Receptor (AhR) signaling pathway (AID 651777; active means well fitted curve in the direction sought with a large enough effect; an effect the other way counts as inactive or inconclusive; further: potency means the concentration at half of the fitted maximal effect; nearly all actives have a fitted effect of over 15% in size); conditions: 1A2-DRE human hepatoma cells, luciferase, 24 h; activation: active compounds read high
Procedure, shortened: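 1A2-DRE human hepatoma reporter line; 1,200 cells/well; cmpd or DMSO 24 h, 37 C/5% CO2; One-Glo 30 min RT; luciferase lum.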

[5] = biological target: Nuclear receptor ROR-gamma (Homo sapiens) (UniProt P51449); experiment: qHTS assay for small molecule antagonists of the retinoid-related orphan receptor gamma (ROR-gamma) signaling pathway (AID 651802; active means well fitted curve in the direction sought with a large enough effect; an effect the other way counts as inactive or inconclusive;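 further: CHO cells with doxycycline-induced ROR-gamma expression; luciferase reporter luminescence driven by ROR response element; series mostly up to about 92 µM; nearly all actives have a fitted effect of over 60% in size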)
Procedure, shortened: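 Doxycycline-induced reporter activity in engineered CHO cells (TET-inducible ROR, RORE-LUC) was measured by luminescence after 16hr compound exposure at 37C.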

[6] = system: HIV-1 nucleocapsid protein NCp7 (binding to TG oligonucleotide); experiment: HIV Nucleocapsid (AID 346); conditions: HIV-1 NC / fluorescein-TGTGTGTG probe, fluorescence polarization;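 further: potency means the concentration at half of the fitted maximal effect; potency is for inhibitors that block NC binding and lower polarization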
Procedure, shortened: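 Fluorescence polarization readout: labelled TG4xF oligo (10 nM) with 100 nM nucleocapsid protein, high-salt (250mM NaCl) Hepes pH 7.5 buffer containing zinc and fresh reducing agents. Compounds added by pin tool; incubation 1 hr, room temperature.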

Chain of Estrogen receptor (Homo sapiens) (P03372 whole entry, looked up): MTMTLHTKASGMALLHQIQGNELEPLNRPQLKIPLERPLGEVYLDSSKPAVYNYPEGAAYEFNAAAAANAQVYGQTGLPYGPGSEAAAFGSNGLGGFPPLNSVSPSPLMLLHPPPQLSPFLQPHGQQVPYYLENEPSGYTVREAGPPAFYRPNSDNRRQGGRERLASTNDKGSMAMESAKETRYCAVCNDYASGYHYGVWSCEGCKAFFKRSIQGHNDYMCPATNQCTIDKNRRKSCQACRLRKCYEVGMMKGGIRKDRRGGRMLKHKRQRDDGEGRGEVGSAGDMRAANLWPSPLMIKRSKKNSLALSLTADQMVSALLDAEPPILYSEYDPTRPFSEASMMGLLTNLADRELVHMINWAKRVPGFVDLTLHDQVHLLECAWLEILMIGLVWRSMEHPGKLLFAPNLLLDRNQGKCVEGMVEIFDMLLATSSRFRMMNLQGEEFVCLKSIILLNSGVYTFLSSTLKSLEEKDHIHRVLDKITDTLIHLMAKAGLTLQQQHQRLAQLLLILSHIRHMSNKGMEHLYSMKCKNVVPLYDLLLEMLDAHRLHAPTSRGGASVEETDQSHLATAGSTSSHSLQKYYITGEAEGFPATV
Chain of Nuclear receptor ROR-gamma (Homo sapiens) (P51449 whole entry, looked up): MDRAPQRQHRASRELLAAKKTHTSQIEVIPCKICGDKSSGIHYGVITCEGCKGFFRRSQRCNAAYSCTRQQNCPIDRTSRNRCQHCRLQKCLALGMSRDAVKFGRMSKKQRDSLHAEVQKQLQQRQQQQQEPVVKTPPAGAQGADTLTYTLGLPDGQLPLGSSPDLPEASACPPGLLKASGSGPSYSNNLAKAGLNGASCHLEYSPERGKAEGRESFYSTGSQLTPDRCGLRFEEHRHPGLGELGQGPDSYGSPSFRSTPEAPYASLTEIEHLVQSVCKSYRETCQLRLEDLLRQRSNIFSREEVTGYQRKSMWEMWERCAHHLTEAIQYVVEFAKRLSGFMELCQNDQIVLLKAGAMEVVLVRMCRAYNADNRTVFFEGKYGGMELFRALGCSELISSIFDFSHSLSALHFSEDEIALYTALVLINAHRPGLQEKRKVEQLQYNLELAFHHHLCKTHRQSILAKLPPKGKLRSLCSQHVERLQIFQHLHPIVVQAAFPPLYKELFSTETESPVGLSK

## c1ccc2c(c1)-c1cccc3c1c-2cc1ccccc13
[1]
  Potency: 44.7 µM (active)
[2]
  Potency: inactive
[3]
  Potency: 10.6 µM (active) and 6.11 µM (active)
[4]
  Potency: 10 µM (active)
[5]
  Potency: inactive

## COCCNc1nc(-c2ccccc2C)nc2ccccc12
[6]
  Potency: > 20 µM

## COCCn1c(=O)c(-c2ccccc2)nc2cnc(Nc3ccccc3)nc21
[6]
  Potency: > 20 µM

## COCC(=O)N1CCC2(CCCN(C(=O)Nc3cccc(C#N)c3)C2)CC1
[6]
  Potency: > 20 µM

## CN1CCN(c2ncc3nc(-c4cccs4)c(=O)n(-c4ccccc4)c3n2)CC1
[6]
  Potency: 16.7 µM

## Cn1c(=O)c(-c2cccs2)nc2cncnc21
[6]
  Potency: > 20 µM

## CN(C)c1nc(-c2ccoc2)nc2ccccc12
[6]
  Potency: > 20 µM

## COc1ccc(CNc2nc(-c3cccnc3)nc3ccccc23)c(OC)c1
[6]
  Potency: > 20 µM

## COc1ccc2[nH]cc(CCNc3ccnc(-c4cccnc4)n3)c2c1
[6]
  Potency: > 20 µM

## COc1ccccc1CN1CC[C@@]2(CCCN(C(=O)c3ccco3)C2)C1
[6]
  Potency: > 20 µM

## COc1cccc(Nc2ncc3nc(C)c(=O)n(CCc4ccccc4)c3n2)c1
[6]
  Potency: > 20 µM

## COc1ccccc1CNc1cc(-c2ccoc2)ncn1
[6]
  Potency: > 20 µM

## CN1CCCC2(CCN(C(=O)c3cccc(F)c3)CC2)C1
[6]
  Potency: > 20 µM

## COc1ccc(NC(=O)N2CCC3(CC2)CCN(C(=O)c2cccc(F)c2)CC3)cc1
[6]
  Potency: > 20 µM

## COc1ccc(Oc2ncc3nc(-c4cccc(C#N)c4)c(=O)n(CCC#N)c3n2)cc1
[6]
  Potency: > 20 µM

## N#CCCn1c(=O)c(-c2ccccc2)nc2cnc(Oc3ccccc3)nc21
[6]
  Potency: > 20 µM

## COc1ccc2[nH]cc(CCNc3cc(-c4ccoc4)ncn3)c2c1
[6]
  Potency: > 20 µM

## O=C(Oc1ccccc1)N1CCC2(CC1)CCN(c1ccccc1)CC2
[6]
  Potency: > 20 µM

## Cn1cccc1C(=O)N1CCC2(CC1)CN(C(=O)Nc1cccc(C#N)c1)C2
[6]
  Potency: > 20 µM

## COc1ccc(Oc2ncc3nc(C)c(=O)n(C)c3n2)cc1
[6]
  Potency: > 20 µM

## COc1ccc(-n2c(=O)c(CCc3ccccc3)nc3cnc(N4CCOCC4)nc32)cc1
[6]
  Potency: > 20 µM

## COc1ccc(NC(=O)N2CCCC3(CCN(C(=O)c4ccc(OC)cc4)CC3)C2)cc1
[6]
  Potency: > 20 µM

## COc1ccc(C(=O)N2CCC3(CCN(C(=O)Nc4cccc(C#N)c4)CC3)CC2)cc1
[6]
  Potency: > 20 µM

## CCNc1ncc2nc(-c3ccccc3)c(=O)n(Cc3ccc(F)cc3)c2n1
[6]
  Potency: > 20 µM

## COc1ccc(Oc2ncc3nc(-c4ccc(OC)cc4)c(=O)n(CCC#N)c3n2)cc1
[6]
  Potency: > 20 µM

## CC(=O)N1CCC2(CC1)CN(c1cccc(-c3ccccc3)c1)C2
[6]
  Potency: > 20 µM

## Cc1cnc(CNc2ncncc2-c2c(C)noc2C)cn1
[6]
  Potency: > 20 µM

## O=C(Oc1ccccc1)N1CCC2(CC1)CN(c1ccncc1)C2
[6]
  Potency: > 20 µM

## Cn1c(=O)cnc2cnc(Oc3ccccc3)nc21
[6]
  Potency: > 20 µM

## CN1CCN(c2ncc3nc(-c4cn(C)c5ccccc45)c(=O)n(C)c3n2)CC1
[6]
  Potency: > 20 µM

## COc1cccc(-c2ccc3ncnc(N(C)Cc4ccco4)c3c2)c1
[6]
  Potency: > 20 µM

## N#CCCn1c(=O)c(-c2cccs2)nc2cnc(Nc3ccccc3)nc21
[6]
  Potency: > 20 µM

## O=C(c1cccc(F)c1)N1CCC2(CCN(Cc3ccccc3)CC2)CC1
[6]
  Potency: > 20 µM

## CN(C)C(=O)c1ccc(-c2ccc3ncnc(NCc4cccnc4)c3c2)cc1
[6]
  Potency: > 20 µM

## CCNc1ncc2nc(-c3ccc(Cl)cc3)c(=O)n(C)c2n1
[6]
  Potency: > 20 µM

## CN(C)c1ncnc2ccc(-c3cccc(C#N)c3)cc12
[6]
  Potency: > 20 µM

## N#Cc1cccc(-c2nc(NCc3cccs3)c3ccccc3n2)c1
[6]
  Potency: > 20 µM

## COc1ccc2[nH]cc(CCNc3ncncc3-c3ccc(N(C)C)cc3)c2c1
[6]
  Potency: > 20 µM

## CS(=O)(=O)N1CCC2(CCN(c3cccc(-c4ccccc4)c3)CC2)CC1
[6]
  Potency: > 20 µM

## COc1ccc(Oc2ncc3nc(C)c(=O)n(CCC#N)c3n2)cc1
[6]
  Potency: > 20 µM

## Cn1cc(-c2nc3cnc(N4CCNCC4)nc3n(-c3ccccc3)c2=O)c2ccccc21
[6]
  Potency: > 4 µM

## CN1CCN(c2ncc3nc(-c4cn(C)c5ccccc45)c(=O)n(C[C@H]4CCCO4)c3n2)CC1
[6]
  Potency: > 20 µM

## COc1ncc2nc(C)c(=O)n(C[C@H]3CCCO3)c2n1
[6]
  Potency: > 20 µM

## N#Cc1cccc(-c2nccc(NCc3ccccc3)n2)c1
[6]
  Potency: > 20 µM

## COc1ccccc1CNc1cc(-c2ccccc2C(F)(F)F)ncn1
[6]
  Potency: > 20 µM

## Cn1cc(-c2nc3cncnc3n(Cc3ccccc3Cl)c2=O)c2ccccc21
[6]
  Potency: > 20 µM

## O=c1c(-c2ccccc2)nc2cnc(N3CCNCC3)nc2n1Cc1ccc(F)cc1
[6]
  Potency: > 20 µM

## COc1ncc2nc(-c3ccccc3)c(=O)n(CCc3ccccc3)c2n1
[6]
  Potency: > 20 µM

## c1nc(NC2CCNCC2)c2cc(-c3ccc4c(c3)OCO4)ccc2n1
[6]
  Potency: > 20 µM

## O=S(=O)(c1ccccc1)N1CCC2(CCN(Cc3ccncc3)CC2)CC1
[6]
  Potency: > 20 µM

## COc1ccccc1CNc1nc(-c2cccnc2)nc2ccccc12
[6]
  Potency: > 20 µM

## c1ccc(CNc2ccnc(-c3ccoc3)n2)cc1
[6]
  Potency: > 20 µM

## COc1cccc(Cn2c(=O)c(-c3ccccc3)nc3cnc(OC)nc32)c1
[6]
  Potency: > 20 µM

## O=C(c1cccc(F)c1)N1CCC2(CC1)CN(c1ccc(-c3ccccc3)cc1)C2
[6]
  Potency: > 20 µM

## COc1ccccc1CNc1ncnc2ccc(-c3cccc(NS(C)(=O)=O)c3)cc12
[6]
  Potency: > 20 µM

## CN(Cc1ccco1)c1ncncc1-c1cccnc1
[6]
  Potency: > 20 µM

## COc1ccc(CNc2ncncc2-c2ccc(N(C)C)cc2)c(OC)c1
[6]
  Potency: > 20 µM

## Cn1cccc1C(=O)N1CCC2(CCN(Cc3nccs3)CC2)CC1
[6]
  Potency: > 20 µM

## COc1ccccc1CN1CCCC2(CCN(C(=O)c3csnn3)CC2)C1
[6]
  Potency: > 20 µM

## Cc1cnc(CNc2ncnc3ccc(-c4ccoc4)cc23)cn1
[6]
  Potency: > 20 µM

## Cc1ccccc1-c1cncnc1NCc1cccnc1
[6]
  Potency: > 20 µM

## COc1ccc(CNc2cc(-c3ccccc3CN(C)C)ncn2)c(OC)c1
[6]
  Potency: > 20 µM

## COC(=O)N1CCC[C@@]2(CCN(c3ccncc3)C2)C1
[6]
  Potency: > 20 µM

## COc1ccc(-n2c(=O)cnc3cnc(Nc4ccccc4)nc32)cc1
[6]
  Potency: > 4 µM

## Fc1ccc(Nc2nc(-c3cccnc3)nc3ccccc23)cc1
[6]
  Potency: > 20 µM

## COc1ncc2nc(-c3ccc(F)cc3)c(=O)n(CCc3ccccc3)c2n1
[6]
  Potency: > 20 µM

## CN(C)Cc1ccccc1-c1nccc(Nc2ccc(F)cc2)n1
[6]
  Potency: > 20 µM

## COc1ccccc1CN1CCC2(CC1)CCN(C(=O)c1ccncc1)CC2
[6]
  Potency: > 20 µM

## N#Cc1cccc(-c2cc(NCc3ccccc3)ncn2)c1
[6]
  Potency: > 20 µM

## Cc1cccc(CNc2nc(-c3ccc(C(=O)N(C)C)cc3)nc3ccccc23)c1
[6]
  Potency: > 20 µM

## COc1ncc2ncc(=O)n(CCC#N)c2n1
[6]
  Potency: > 20 µM

## NCCn1c(=O)c(CCc2ccccc2)nc2cncnc21
[6]
  Potency: > 20 µM

## O=S(=O)(c1ccccc1)N1CCC2(CCCN(Cc3ccccc3)C2)CC1
[6]
  Potency: > 20 µM

## N#Cc1cccc(-c2ccc3ncnc(NCCN4CCOCC4)c3c2)c1
[6]
  Potency: > 20 µM

## Cc1cccc(CNc2ncncc2-c2ccccc2C(F)(F)F)c1
[6]
  Potency: > 20 µM

## COCCn1c(=O)c(-c2cccc(C#N)c2)nc2cnc(OC)nc21
[6]
  Potency: > 20 µM

## Cc1noc(C)c1C(=O)N1CCC[C@@]2(CCN(Cc3ccccc3)C2)C1
[6]
  Potency: > 20 µM

## CN(C)c1ccc(-c2cncnc2Nc2ccccc2)cc1
[6]
  Potency: > 20 µM

## Cn1c(=O)c(-c2ccc(Cl)cc2)nc2cncnc21
[6]
  Potency: > 20 µM

## CCNc1ncc2nc(-c3ccc(Cl)cc3)c(=O)n(Cc3cccc(OC)c3)c2n1
[6]
  Potency: 14.6 µM

## O=C(c1ccncc1)N1CCC[C@@]2(CCN(Cc3ccccc3)C2)C1
[6]
  Potency: > 20 µM

## CN(Cc1ccco1)c1cc(-c2ccccc2C(F)(F)F)ncn1
[6]
  Potency: > 20 µM

## COc1ncc2nc(-c3cc(F)cc(F)c3)c(=O)n(C)c2n1
[6]
  Potency: > 20 µM
